Test results as given in PubChem BioAssay AID1851 (National Center for Advancing Translational Sciences (NCATS), 2009).
Several values for one entry are separate records, joined by “and”; a condition that tells them apart may be missing. Equal values may be shown once. Screen size: about 16,000 compounds; about 2,600 (16%) were called active. Inconclusive results (about 20%) are left out. Calls come from the whole dose curve; as a rule, active = well fitted curve in the direction sought with a large enough effect; inconclusive = small, poorly fitted or top-dose-only effect, or effect the other way; inactive = no such curve, though single readings can be large or run the other way. Not all results are given here. Some structures have more than one record in an assay (separate samples or runs), and their calls can disagree.

What follows are molecules tested against Cytochrome P450 2D6 (Homo sapiens) (UniProt P10635) (assay: Cytochrome panel assay with activity outcomes). Details: recombinant CYP, pro-luciferin dealkylation, luminescence, p450-cyp2d6; series mostly up to 57.1 µM.
Chain of Cytochrome P450 2D6 (Homo sapiens) (P10635 whole entry, looked up): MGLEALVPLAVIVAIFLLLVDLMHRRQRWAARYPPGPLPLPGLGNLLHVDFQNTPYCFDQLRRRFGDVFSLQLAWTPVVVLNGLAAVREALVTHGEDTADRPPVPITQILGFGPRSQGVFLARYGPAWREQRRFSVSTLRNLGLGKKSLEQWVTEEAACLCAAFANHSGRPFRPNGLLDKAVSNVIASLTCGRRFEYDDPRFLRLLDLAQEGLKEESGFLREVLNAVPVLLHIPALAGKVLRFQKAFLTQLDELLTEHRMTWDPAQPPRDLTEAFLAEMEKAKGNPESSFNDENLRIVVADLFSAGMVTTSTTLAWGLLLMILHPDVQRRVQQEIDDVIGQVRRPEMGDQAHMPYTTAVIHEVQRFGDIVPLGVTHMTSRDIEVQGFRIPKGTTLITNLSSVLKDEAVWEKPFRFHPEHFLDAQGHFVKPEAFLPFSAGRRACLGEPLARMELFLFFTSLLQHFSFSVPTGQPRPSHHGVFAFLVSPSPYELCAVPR
% is set by controls: 0 for no effect and ±100 for the full control effect.

| SMILES | AC50 | activity, negative = inhibition |
| --- | --- | --- |
| Nc1nc2ncc(CNc3ccc(C(=O)N[C@@H](CCC(=O)O)C(=O)O)cc3)nc2c(=O)[nH]1 | inactive |  |
| O=C(Nc1ccccc1)N1CC2(CCN(C(=O)c3ccco3)CC2)C1 | inactive |  |
| O=C1N=C(N2CCC(Cc3ccccc3)CC2)S/C1=C/c1cn[nH]c1-c1ccccc1 | inactive |  |
| O=C1NCCc2c1[nH]c1ccccc21 | inactive |  |
| COc1cccc(NC(=O)c2oc3ccccc3c2NC(=O)c2ccc3c(c2)OCO3)c1 | inactive |  |
| COc1ccc2c(c1OC)C(=O)N(C(C)C(=O)O)C2=O (configuration not stated) | inactive |  |
| Cn1c(/C(C#N)=C(\O)c2ccc(S(=O)(=O)N3CCCCC3)cc2)nc2ccccc21 | inactive |  |
| O=C(Nc1cccc(-c2nc3ncccc3o2)c1)c1sc2ccccc2c1Cl | inactive |  |
| Cc1c(NC(=O)NC(C)N2C(=O)C3C4C=CC(C4)C3C2=O)c(=O)n(-c2ccccc2)n1C (configuration not stated) | inactive |  |
| CC(C)Oc1cccc(-n2c(CCc3c[nH]c4ccc(Br)cc34)nc3ccccc3c2=O)c1 | inactive |  |
| C[C@H]1C[C@@H]2[C@H]3CCC4=CC(=O)C=C[C@@]4(C)[C@@]3(Cl)[C@@H](O)C[C@]2(C)[C@]1(OC(=O)c1ccco1)C(=O)CCl | 3.98 µM (active) |  |
| Cc1ccnc(NS(=O)(=O)c2ccc(N)cc2)n1 | inactive |  |
| CC(C)N(C(=O)CSc1nc2ccccc2n1-c1ccccc1)C(C)C | inactive |  |
| COC(=O)[C@@]1(Cc2ccc(F)cc2)[C@H]2c3cc(C(=O)N4CCCC4)n(Cc4c(CO)[nH]cc(C)c4=O)c3C[C@H]2CN1C(=O)c1ccccc1 | 12.6 µM (active) |  |
| Cc1cc(O)c(/C=N/Nc2cccc(Cl)c2)c(=O)o1 | 0.158 µM (active) |  |
| Cc1nc2cnc(N3CCN(C)CC3)nc2n(CCc2ccccc2)c1=O | 2.51 µM (active) |  |
| COC(=O)N1CCC[C@@]2(CCN(C(=O)Nc3cccc(C#N)c3)C2)C1 | inactive |  |
| c1ccc2c[n+](Cc3ccnc4ccccc34)ccc2c1 | 3.16 µM (active) |  |
| CC(C)CC(C(=O)NCC1CCCO1)N(C(=O)Cn1nnc(-c2ccc(F)cc2)n1)c1cccc(C(F)(F)F)c1 (configuration not stated) | 12.6 µM (active) |  |
| O=C(c1ccncc1)N1CCC2(CCCN(Cc3ccncc3)C2)CC1 | 6.31 µM (active) |  |
| C=CCOc1cccc(/C=N/NC(=O)C(=O)NCc2ccco2)c1 | inactive |  |
| CC(=O)N(O)CCCCCNC(=O)CCC(=O)N(O)CCCCCNC(=O)CCC(=O)N(O)CCCCCN | inactive |  |
| c1ccc(CCNc2nnnn2-c2ccccc2)cc1 | inactive |  |
| CCC(=O)Nc1nonc1-c1nc2ccccc2n1N(C(=O)CC)C(=O)CC | inactive |  |
| Cc1nc2ncnn2c(C)c1CCC(=O)Nc1ccc(S(=O)(=O)N2CCCCCC2)cc1 | inactive |  |
| CN(C)S(=O)(=O)Oc1ccc(Cl)cc1C(=O)Nc1cccc(C(F)(F)F)c1 | inactive |  |

| SMILES | AC50 | activity, negative = inhibition |
| --- | --- | --- |
| COc1ccc(NC(=O)C2CC(=O)NC3=C2C(=O)CC(C)(C)C3)cc1 (configuration not stated) | inactive |  |
| Cc1c(NC(=O)CSc2nnc3c4ccccc4n(CCc4ccccc4)c3n2)c(=O)n(-c2ccccc2)n1C | inactive |  |
| Cn1c(=O)c2c(ncn2C[C@@H](O)CO)n(C)c1=O |  | 0.0743% [at 25.6 µM] (inactive) |
| CC(C)NC[C@H](O)c1cc(O)cc(O)c1 | inactive |  |
| Cc1cc(SCC(=O)c2ccccc2)nc(SCC(=O)c2ccccc2)n1 | inactive |  |
| COc1ccc(C(=O)N2CCC3(CCCN(C(=O)Nc4cccc(F)c4)C3)CC2)cc1 | inactive |  |
| O=C(N/N=C/c1ccccn1)c1ccco1 | inactive |  |
| O=[N+]([O-])c1c(NCCO)cc(Sc2nc3ccccc3s2)c2nonc12 | 14.1 µM (active) |  |
| S=C(Nc1ccccc1)N1CCCCC1 | inactive |  |
| CCOC(=O)[C@H](N)/C=C(\C)CP(=O)(O)O | 2 µM (active) |  |
| COc1ccc(Oc2ncc3ncc(=O)n(C4CC4)c3n2)cc1 | inactive |  |
| COC(=O)c1ccccc1NC(=O)c1ccc(Cn2cc(Cl)cn2)o1 | inactive |  |
| N#CCCn1c(=O)c(-c2ccc(F)cc2)nc2cnc(Oc3cccc(Cl)c3)nc21 | inactive |  |
| COc1ccc2cc(C(=O)Nc3ccc(F)cc3)sc(=O)c2c1OC | inactive |  |
| COCCn1c(=O)c(-c2ccc(OC)cc2)nc2cnc(N3CCNCC3)nc21 | inactive |  |
| COc1ccc(/C=N/NC(=O)c2ccn[nH]2)cc1COc1ccc(F)cc1 | inactive |  |
| CCCC(=O)Nc1nnc(SCC(=O)NCc2cccs2)s1 | inactive |  |
| O=C(/C=C/c1ccc(Br)cc1)NC1CCCCCC1 | inactive |  |
| O=C(O)c1ccc(Sc2nnnn2-c2ccccc2)c([N+](=O)[O-])c1 | inactive |  |
| Cc1cccc(OC(=O)CN2C(=O)C3C4CCC(C4)C3C2=O)c1C (configuration not stated) | inactive |  |
| Oc1ccc(-c2[nH]ncc2-c2ccc(Cl)cc2)c(O)c1 | 8.91 µM (active) |  |
| Oc1ccc([C@@H]2CNCCc3c2cc(O)c(O)c3Cl)cc1 | inactive and 3.16 µM (active) |  |
| COC(=O)c1ccccc1NC(=O)c1ccc(COc2ccc(C)c(C)c2)o1 | inactive |  |
| CCN(CC)C(=O)c1ccc(O)c(OC)c1 | inactive |  |
| O=C(CCCc1ccccc1)N1CCN(c2ccc([N+](=O)[O-])cc2)CC1 | inactive |  |
| COc1ccc(CNc2ncnc3ccc(-c4cccnc4)cc23)c(OC)c1 | 10 µM (active) |  |
